An excerpt weighted towards active compounds, which were near 2.9% of everything screened.
SNCA expr inh: Primary qHTS assay for inhibitors of alpha-synuclein gene (SNCA) expression; HEK-293 SNCA-luciferase knock-in, luminescence, 24 h; Potency, µM (titrated, usually from 57.2 µM), for the others: at the top dose activity change, negative = inhibition, actives largely listed as inhibitors; 140,000 tested, 0.17% active;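 further: potency means the concentration at half of the fitted maximal effect; plate controls were DMSO cells for no effect and cell-free wells for full effect; nearly all actives have a fitted effect of over 45% in size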
KDM5B inh: Primary screen for KDM5B Histone Demethylases FDH-coupled qHTS. Potency, µM (highest dose often 57.7 µM), hits mostly inhibitors. 220,000 tested, 2.6% active. Lysine-specific demethylase 5B (Homo sapiens), Q9UGL1. KDM5B demethylase, FDH-coupled NADH fluorescence (FDH is formaldehyde dehydrogenase); further: potency means the concentration at half of the fitted maximal effect; 0% is about no effect; nearly all actives have a fitted effect of over 70% in size
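Measured: NADH fluorescence change, 30 min, RT. System: KDM5BΔAP 200 nM final, H3K4me3 peptide, α-KG, Fe(II), ascorbate, NAD⁺ plus FDH, pH 7.5 HEPES. Compounds: titrated, 10 min pre-incubation with enzyme.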
IP6K1 inhibitor: Primary qHTS assay for small molecule inhibitors of Inositol hexaphosphate kinase 1 (IP6K1); AID 1645851, 2021; IP6K1 kinase, ADP-Glo luminescence, 2 h; stronger effect = lower value; 140,000 tested, 0.81% active; activity change, % (series mostly up to about 58 µM); in the data active means activity change below about -25%; further: on the % scale 0 is the no-effect control and ±100 the full control effect
Target sequence (Q92551 whole entry, looked up): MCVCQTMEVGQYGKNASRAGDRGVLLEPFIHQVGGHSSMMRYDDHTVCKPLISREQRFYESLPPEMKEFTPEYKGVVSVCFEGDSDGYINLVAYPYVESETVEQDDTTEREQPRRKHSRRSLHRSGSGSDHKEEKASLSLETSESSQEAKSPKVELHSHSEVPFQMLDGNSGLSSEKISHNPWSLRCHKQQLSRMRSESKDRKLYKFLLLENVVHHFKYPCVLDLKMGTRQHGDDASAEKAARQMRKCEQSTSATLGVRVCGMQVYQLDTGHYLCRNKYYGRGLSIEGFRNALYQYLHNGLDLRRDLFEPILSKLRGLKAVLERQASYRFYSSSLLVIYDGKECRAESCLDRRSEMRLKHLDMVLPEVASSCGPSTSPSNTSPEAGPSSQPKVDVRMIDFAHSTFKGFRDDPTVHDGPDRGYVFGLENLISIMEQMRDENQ
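ADP-Glo luminescence measures ADP made by human IP6K1 during a 2 h RT reaction with ATP/IP6 (mix at 1.3 mM/130 uM); top library doses 57.5 and 19.1 uM final.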
HEK293 viab: GF-AFC viability counterscreen for inhibitors of alpha-synuclein gene (SNCA) expression; HEK-293-SNCA-luc viability, GF-AFC fluorescence, 24 h; AID 1671193, 2021; 150,000 tested, 0.12% active; Potency, µM (doses to about 57.1 µM), for the others: at the top dose activity change, negative = cytotoxicity, actives largely listed as cytotoxic;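 further: potency means the concentration at half of the fitted maximal effect; 0% = DMSO-treated cells and -100% = medium-only wells without cells; nearly all actives have a fitted effect of over 30% in size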
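Cytotoxicity counterscreen: after 24 h compound treatment of genome-edited SNCA-luciferase HEK-293 cells, live-cell protease substrate GF-AFC read by fluorescence after 30 min; activity scaled between DMSO (0%) and medium-only (-100%), curves Hill-fitted.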
* marks the source's active call; other numbers are inactive results; i = inactive; ? = inconclusive; nt = no result shown; [ ] = remark or other dose. Unless noted, the call rests on the fitted dose curve; in most records, active means well fitted curve in the direction sought with a large enough effect; inconclusive means small, poorly fitted or top-dose-only effect, or another doubt; inactive means no such curve, though single readings can be large; an effect the other way counts as inactive or inconclusive.

SMILES | SNCA expr inh | KDM5B inh | IP6K1 inhibitor | HEK293 viab
Cc1ccc2[nH]c(=O)c(CCC(=O)N3CCN(CC(C)C)CC3)cc2c1 | 13.3% | 22.4µM* | 28.8 | 12.7%
CCOc1ccc(C2Cn3nnc(-c4nc(-c5ccccc5Br)no4)c3CO2)cc1 (centres undefined) | -1.8% | 22.4µM* | -1.6 | 0.9%
CC(C)N1CC[C@@H]2[C@H]1C(=O)NC[C@H](CCC(=O)N1CCN(c3ccccn3)CC1)N2C | -12.1%[87.6 µM] | 31.6µM* | -10.9 | -1.4%[87.6 µM]
COC[C@@H]1CCCN1Cc1cn(-c2ccccc2)nc1-c1ccc(OC)cc1F | -7.9% | i | 3.3 | -4.8%
COc1cc(OC)cc(C(=O)NC2CCN(c3cc(-c4cccs4)[nH]n3)C2)c1 (centres undefined) | ? | 3.55µM* | -5.1 | ?
C/C(=N\NC(=O)C(c1ccccc1)c1ccccc1)C(C)(C)C | nt | i | nt | nt
COc1cc(OC)c(NC(=O)N2CCC3(CC2)N=C(c2cccc(F)c2)C(=O)N3)cc1Cl | nt | i | nt | nt
Cc1ccc([S+](=O)([O-])c2nnn3c2nc(NCc2ccncc2)c2ccccc23)cc1C | 46.4% | 89.1µM* | 29.1 | 11.6%
N#C/C(=C\c1cccn1-c1ccccc1)C(=O)N1CCOCC1 | nt | i | nt | nt
FC(F)(F)C1CN(c2ccc3cc(Cl)ccc3n2)CCO1 (centres undefined) | 40.1% | 14.1µM* | -6.3 | 3.0%
CCOCC(=O)N1CCC(Nc2nccnc2OC)CC1 | -3.0% | 28.2µM* | -12.0 | 2.0%
Cc1ccc(Nc2nc(-c3ccc([N+](=O)[O-])cc3)cs2)cc1 | nt | i | nt | nt
c1coc(-c2ccnc3ncnn23)c1 | 2.6% | 28.2µM* | 8.9 | 11.6%
Cc1nnc(SCC(=O)c2ccccc2F)n1Cc1ccccc1 | nt | i | nt | nt
O=C(NC[C@H]1Cn2c(-c3ccc(F)cc3)cnc2CO1)c1ccc(Cl)cc1 | -28.3%[87.6 µM] | i | 1.2 | -19.8%[87.6 µM]
CCCc1noc(-c2cccn3c(CNC(=O)c4cc(Cl)ccc4F)nnc23)n1 | ? | 22.4µM* | 12.0 | 4.7%
COc1ccc(C(=O)NCCn2ccn3nc(-c4ccc(F)cc4)cc3c2=O)cn1 | -15.2% | 25.1µM* | 0.4 | -5.3%
CCCCc1ccc(Nc2nc(NCCO)c3nccnc3n2)cc1 | nt | i | nt | nt
COc1ccc(-c2[nH]ncc2CNc2cc(C3CC(O)C3)nc(C)n2)cc1 (centres undefined) | 17.2% | i | 8.4 | 1.5%
CN(C)CCOCC1(C)COc2ccc(C(=O)NCc3cccc(F)c3)cc2N1 (centres undefined) | -7.7%[87.6 µM] | 39.8µM* | -8.6 | 7.9%[87.6 µM]
COc1ccc(C(=O)Nc2nc3c(s2)C[C@@H]2[C@](C)(CO)[C@H](O)CC[C@@]2(C)[C@@H]3CC(=O)NCCNC(C)=O)cc1 | 4.0% | i | 5.3 | -8.4%
CCCn1cc(-c2ccnc(NCc3c(F)ccc(C)c3F)n2)c(C)n1 | -18.1% | ? | 0.0 | -18.7%
C[C@@H]1CN(C(=O)c2ccc3c(c2)NC(C)(COc2ccc4[nH]ccc4c2)CO3)C[C@H](C)O1 (some centres undefined) | -11.6%[87.6 µM] | ? | -10.5 | 4.5%[87.6 µM]
COc1cccc(CSCC(=O)NC(C)(C#N)C(C)C)c1 (centres undefined) | nt | i | nt | nt
Cc1cccc(NC(=O)c2ccc(CN3C(=O)NC4(CCOCC4)C3=O)cc2)c1 | -5.9% | i | 18.1 | -0.5%
SMILES | SNCA expr inh | KDM5B inh | IP6K1 inhibitor | HEK293 viab
Cc1cc(CNC(=O)c2cc(-c3ccc(CO)cc3)cc3c2OCCN3C)no1 | -17.1%[87.6 µM] | 31.6µM* | -15.0 | 0.5%[87.6 µM]
CN1[C@@H](CCC(=O)N2CCN(c3ccccn3)CC2)CNC(=O)[C@@H]2[C@H]1CCN2Cc1ccc(O)cc1 | 9.3% | 31.6µM* | 2.1 | 4.9%
COc1nccnc1NC1CCN(C(=O)NCCc2ccccc2)CC1 | 33.0% | ? | -9.5 | -0.8%
O=C(NCCc1csc(-c2cccnc2)n1)C1NCCc2[nH]cnc21 (centres undefined) | -14.1% | 12.6µM* | -5.5 | 1.2%
CN(Cc1ccccc1)C(=O)CCc1ccnc(N2CCOCC2)c1 | 32.5% | 25.1µM* | 1.3 | 4.5%
COc1ccc(C(=O)N2CCc3ccc(C(=O)NCCC(C)C)cc32)cc1 | -11.8% | i | -4.1 | -21.4%
CN(C)CCN(Cc1ccc(-c2ccc(CNCCc3ccccc3)cc2)cc1)C(=O)CCC1CCCC1 | nt | nt | 2.6 | 18.9µM*
O=c1c(-c2ccc(Cl)cc2)nc2cnc(Nc3ccccc3)nc2n1C1CC1 | -9.7% | nt | nt | 25.0%
O=c1c2nc(N3CCC(c4ccccc4)CC3)ccc2ncn1C1CC1 | 1.4%[87.6 µM] | 35.5µM* | 2.7 | -5.6%[87.6 µM]
CCCc1cc(C(=O)N2CCC3(CC2)CN(C(C)CCC)C(=O)O3)n[nH]1 (centres undefined) | -17.8% | 28.2µM* | 10.0 | -6.1%
COc1cc2c(=O)n(CCC(=O)NCC3CCCO3)c(=O)n(CC(=O)Nc3c(C)cccc3C)c2cc1OC (centres undefined) | -26.9% | i | -10.6 | -6.0%
Cc1c(C#N)c(NC(=O)CN(CC(N)=O)C(C)C)n(Cc2ccco2)c1C | nt | i | nt | nt
CN(C)CCCNC(=O)c1ccc2c(c1)N(S(C)(=O)=O)CC2 | 2.1% | ? | -3.6 | 4.6%
CN(C)c1ccc(C(=O)N2CCCN(c3cc(-c4ccc(F)cc4)[nH]n3)CC2)cc1 | -1.3% | i | 13.0 | -8.9%
COCCCn1c(C)cc(C(=O)N2CC(COC)C3(CCNCC3)C2)c1C (centres undefined) | -2.2% | 31.6µM* | 13.4 | -9.4%
CC(C)CCN1C(=O)CC[C@]2(C(=O)NCc3ccncc3)CCCC[C@@H]12 | -4.2% | i | -6.0 | 2.1%
CN(C)c1ccc(-c2nc(-c3nnn4c3COC(c3ccccc3Cl)C4)no2)cc1 (centres undefined) | 8.7% | 25.1µM* | 27.5 | 7.0%
Cc1ccc(-n2nc3c(=O)n(CCCC(=O)NC(C)c4ccccc4)nc(C)c3c2C)cc1 (centres undefined) | 28.2µM* | i | 0.4 | 1.7%
C[C@]1(CO)[C@H]2Cc3sc(NC(=O)c4ccc(F)cc4)nc3[C@@H](CC(=O)Nc3ccccc3)[C@]2(C)CC[C@H]1O | 100.1% | 31.6µM* | -7.8 | 1.9%
CCN(CC)Cc1ccc2c(c1)CN(C(=O)NC1CCCC1)CCO2 | 25.5% | i | -5.5 | 0.2%
CC(C)(C)C(=O)N(c1ccc(F)cc1)C1C=CS(=O)(=O)C1 (centres undefined) | nt | i | nt | nt
COc1cccc(Nc2ncc3c(n2)C(C)(C(=O)Nc2nc(C)cs2)CC3)c1 (centres undefined) | -7.5%[87.6 µM] | 35.5µM* | -9.5 | -15.1%[87.6 µM]
O=C(c1cnc2ccccn2c1=O)N1CC(=O)N(C2CCCCC2)CC(OCc2ccccc2)C1 (centres undefined) | 12.5% | 31.6µM* | 15.3 | -21.0%
CC1=C[C@@H](CN2CCN(c3ccccn3)CC2)[C@H](C(C)C)C[C@H]1Cc1nnc(-c2ccc(C)cc2)o1 | ? | ? | -5.6 | ?
O=C(O)C1Cc2nc[nH]c2CN1C(=O)CCc1cn2ccccc2n1 (centres undefined) | -23.9% | 11.2µM* | 26.8 | -2.1%
Cc1ccc([S+](=O)([O-])NC2CCN(c3nc4ncccc4o3)CC2)cc1 | -4.9% | ? | 0.7 | -7.2%
CCOc1ccc(C2Cn3nnc(-c4nc(-c5ccccc5OC)no4)c3CO2)cc1 (centres undefined) | -14.1% | ? | -7.2 | 6.3%
Cc1ccc(CN2CCCCCCNC(=O)[C@@H]3C[C@@H](C(=O)NCCc4cnc[nH]4)C[C@@H]32)o1 | 3.2% | ? | 13.1 | -3.7%
COc1ccc(-c2cc3nc4c(c(=O)n3[nH]2)CN(C(=O)CC(C)C)CC4)cc1 | -18.4% | ? | 2.3 | 1.1%

Screening results as filed in PubChem BioAssay.
